# Source: paper PMC7862700, “An all-to-all approach to the identification of sequence-specific readers for epigenetic DNA modifications on cytosine”
# Tests used:
# Assay in all cases: DAPPL (digital affinity profiling via proximity ligation, sequencing); 10 mM Tris-HCl pH 7.5, 50 mM NaCl, 1 mM DTT, 4% glycerol, room temperature, 30 min; GST-TFs on glutathione beads, 16-mer random dsDNA library, 0.1% formaldehyde crosslink after washing; high values mean tight binding
# [1] = target: T1, FLI1 (Homo sapiens, UniProt Q01543 1-452); conditions: protein: recombinant; tags: N-terminal GST; dsDNA, one strand shown
# T1 sequence: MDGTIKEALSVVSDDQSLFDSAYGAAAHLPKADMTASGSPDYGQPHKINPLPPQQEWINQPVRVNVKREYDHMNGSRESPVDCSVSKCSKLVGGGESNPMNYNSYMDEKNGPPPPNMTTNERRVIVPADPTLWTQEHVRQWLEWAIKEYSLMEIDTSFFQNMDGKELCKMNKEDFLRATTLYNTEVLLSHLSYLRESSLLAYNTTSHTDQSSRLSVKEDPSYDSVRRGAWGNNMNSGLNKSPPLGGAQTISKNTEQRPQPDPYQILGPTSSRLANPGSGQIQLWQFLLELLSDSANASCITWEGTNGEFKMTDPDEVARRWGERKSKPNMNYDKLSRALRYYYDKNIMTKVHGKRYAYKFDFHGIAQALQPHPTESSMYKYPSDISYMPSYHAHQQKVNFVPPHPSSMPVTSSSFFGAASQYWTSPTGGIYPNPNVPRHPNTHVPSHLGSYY
# Outline: (§1)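 In yeast, human transcription factors were expressed with a GST fusion, then pulled down on glutathione beads and given DNA barcodes. Pooled with a tag-only sample, they were exposed to 200 nmole of a 16-mer random double-stranded DNA library (Tris/NaCl/DTT/glycerol buffer, room temperature, 30 min), washed, crosslinked with 0.1% formaldehyde, proximity-ligated using BsaI/T4 ligase for 1 h at 37 °C, PCR-amplified and read on an Illumina NextSeq500. Each hexamer's frequency of reads for a factor, divided by the matching frequency for the tag-only sample, gives the binding signal.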
# [2] = target: T2, ELK1 (Homo sapiens, UniProt P19419 1-428); conditions: protein: recombinant; tags: N-terminal GST; dsDNA, one strand shown
# T2 sequence: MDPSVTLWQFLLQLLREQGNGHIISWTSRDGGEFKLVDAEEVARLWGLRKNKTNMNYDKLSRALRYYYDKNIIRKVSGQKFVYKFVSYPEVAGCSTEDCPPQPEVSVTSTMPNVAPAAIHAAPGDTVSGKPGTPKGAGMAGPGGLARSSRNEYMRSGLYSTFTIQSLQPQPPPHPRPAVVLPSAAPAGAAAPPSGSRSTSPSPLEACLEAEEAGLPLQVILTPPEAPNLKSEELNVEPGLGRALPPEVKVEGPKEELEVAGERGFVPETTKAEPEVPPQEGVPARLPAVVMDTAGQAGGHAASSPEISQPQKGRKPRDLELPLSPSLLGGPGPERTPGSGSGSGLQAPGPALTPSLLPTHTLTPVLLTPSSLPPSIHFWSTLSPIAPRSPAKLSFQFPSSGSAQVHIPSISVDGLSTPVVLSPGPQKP
# Outline: as §1
# [3] = target: T3, GABPA (Homo sapiens, UniProt Q06546 1-454); conditions: protein: recombinant; tags: N-terminal GST; dsDNA, one strand shown
# T3 sequence: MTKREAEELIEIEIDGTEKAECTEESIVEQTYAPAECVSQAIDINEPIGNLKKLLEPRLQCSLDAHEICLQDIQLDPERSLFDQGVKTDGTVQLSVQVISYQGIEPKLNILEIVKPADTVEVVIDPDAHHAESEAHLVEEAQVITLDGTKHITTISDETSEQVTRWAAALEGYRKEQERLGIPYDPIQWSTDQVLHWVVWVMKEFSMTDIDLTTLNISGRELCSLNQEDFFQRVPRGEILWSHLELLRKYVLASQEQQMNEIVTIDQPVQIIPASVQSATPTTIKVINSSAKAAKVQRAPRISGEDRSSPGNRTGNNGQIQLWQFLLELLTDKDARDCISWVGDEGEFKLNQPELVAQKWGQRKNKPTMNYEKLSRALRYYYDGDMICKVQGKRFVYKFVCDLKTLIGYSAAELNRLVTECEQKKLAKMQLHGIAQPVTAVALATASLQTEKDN
# Outline: as §1
# [4] = target: T4, ERG (Homo sapiens, UniProt P11308 1-479); conditions: protein: recombinant; tags: N-terminal GST; dsDNA, one strand shown
# T4 sequence: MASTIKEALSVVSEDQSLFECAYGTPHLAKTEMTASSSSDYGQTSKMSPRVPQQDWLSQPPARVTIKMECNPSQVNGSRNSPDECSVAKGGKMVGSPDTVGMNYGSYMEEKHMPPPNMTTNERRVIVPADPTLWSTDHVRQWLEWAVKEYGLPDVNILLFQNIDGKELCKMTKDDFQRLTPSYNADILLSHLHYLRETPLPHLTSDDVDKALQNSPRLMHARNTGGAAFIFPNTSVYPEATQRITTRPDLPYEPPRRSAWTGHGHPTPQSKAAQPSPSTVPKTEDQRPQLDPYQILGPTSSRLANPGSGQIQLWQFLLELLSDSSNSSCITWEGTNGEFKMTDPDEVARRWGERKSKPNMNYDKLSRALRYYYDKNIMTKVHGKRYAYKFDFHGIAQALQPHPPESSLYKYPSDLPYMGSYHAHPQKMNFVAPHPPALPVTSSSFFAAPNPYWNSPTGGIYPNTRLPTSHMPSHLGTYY
# Outline: as §1
# [5] = target: ELF1 (Homo sapiens, UniProt P32519 1-619); conditions: protein: recombinant; tags: N-terminal GST; dsDNA, one strand shown
# Chain of ELF1 (P32519 whole entry): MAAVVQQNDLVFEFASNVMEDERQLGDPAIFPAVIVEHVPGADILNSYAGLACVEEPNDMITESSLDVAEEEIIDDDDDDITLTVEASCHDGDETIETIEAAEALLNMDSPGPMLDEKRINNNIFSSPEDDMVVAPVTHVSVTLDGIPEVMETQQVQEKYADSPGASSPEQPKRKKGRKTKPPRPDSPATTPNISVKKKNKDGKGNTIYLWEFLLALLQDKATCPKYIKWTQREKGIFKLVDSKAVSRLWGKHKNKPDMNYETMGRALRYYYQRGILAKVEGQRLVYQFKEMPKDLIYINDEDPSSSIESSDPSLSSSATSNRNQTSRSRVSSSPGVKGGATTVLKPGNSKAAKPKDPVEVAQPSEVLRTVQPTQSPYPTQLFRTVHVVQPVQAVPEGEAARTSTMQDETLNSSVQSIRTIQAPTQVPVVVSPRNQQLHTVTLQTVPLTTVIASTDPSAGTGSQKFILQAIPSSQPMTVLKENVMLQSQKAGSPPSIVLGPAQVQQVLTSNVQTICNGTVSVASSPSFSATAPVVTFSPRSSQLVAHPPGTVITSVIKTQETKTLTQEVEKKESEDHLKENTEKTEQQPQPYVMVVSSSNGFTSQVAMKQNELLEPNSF
# Outline: as §1
# [6] = target: T5, EHF (Homo sapiens, UniProt Q9NZC4 1-300); conditions: protein: recombinant; tags: N-terminal GST; dsDNA, one strand shown
# T5 sequence: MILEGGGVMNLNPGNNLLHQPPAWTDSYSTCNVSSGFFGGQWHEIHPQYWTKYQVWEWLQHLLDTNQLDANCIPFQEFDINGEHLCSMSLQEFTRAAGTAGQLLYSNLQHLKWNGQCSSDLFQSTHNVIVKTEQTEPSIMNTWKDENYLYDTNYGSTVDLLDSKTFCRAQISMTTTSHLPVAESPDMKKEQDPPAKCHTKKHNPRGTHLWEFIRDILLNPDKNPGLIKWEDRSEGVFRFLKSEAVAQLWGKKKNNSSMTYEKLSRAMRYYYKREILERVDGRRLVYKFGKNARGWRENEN
# Outline: as §1
# [7] = target: SPI1 (Homo sapiens, UniProt P17947 1-270); conditions: protein: recombinant; tags: N-terminal GST; dsDNA, one strand shown
# Outline: as §1
# [8] = target: SPIB (Homo sapiens, UniProt Q01892 1-262); conditions: protein: recombinant; tags: N-terminal GST; dsDNA, one strand shown
# Chain of SPIB (Q01892 whole entry): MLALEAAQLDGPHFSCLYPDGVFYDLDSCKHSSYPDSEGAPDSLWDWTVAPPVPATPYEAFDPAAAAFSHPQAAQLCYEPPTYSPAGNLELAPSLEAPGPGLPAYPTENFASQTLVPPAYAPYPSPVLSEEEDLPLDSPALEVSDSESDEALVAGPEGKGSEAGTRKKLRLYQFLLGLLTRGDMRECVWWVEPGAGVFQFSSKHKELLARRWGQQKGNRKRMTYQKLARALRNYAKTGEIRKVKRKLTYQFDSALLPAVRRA
# Outline: as §1
# [9] = target: T6, ELK3 (Homo sapiens, UniProt P41970 1-407); conditions: protein: recombinant; tags: N-terminal GST; dsDNA, one strand shown
# T6 sequence: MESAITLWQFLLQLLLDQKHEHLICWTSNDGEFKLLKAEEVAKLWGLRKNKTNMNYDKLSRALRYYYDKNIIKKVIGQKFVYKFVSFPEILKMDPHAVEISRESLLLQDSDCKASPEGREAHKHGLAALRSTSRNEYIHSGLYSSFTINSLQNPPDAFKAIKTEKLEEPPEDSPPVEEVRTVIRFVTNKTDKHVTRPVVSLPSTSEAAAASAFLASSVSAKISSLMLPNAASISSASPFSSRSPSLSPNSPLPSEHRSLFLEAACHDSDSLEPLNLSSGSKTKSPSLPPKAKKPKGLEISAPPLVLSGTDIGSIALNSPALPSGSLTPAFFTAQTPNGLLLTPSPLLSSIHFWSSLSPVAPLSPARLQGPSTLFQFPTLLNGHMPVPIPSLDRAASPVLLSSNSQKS
# Outline: as §1
# [10] = target: T7, FEV (Homo sapiens, UniProt Q99581 1-238); conditions: protein: recombinant; tags: N-terminal GST; dsDNA, one strand shown
# T7 sequence: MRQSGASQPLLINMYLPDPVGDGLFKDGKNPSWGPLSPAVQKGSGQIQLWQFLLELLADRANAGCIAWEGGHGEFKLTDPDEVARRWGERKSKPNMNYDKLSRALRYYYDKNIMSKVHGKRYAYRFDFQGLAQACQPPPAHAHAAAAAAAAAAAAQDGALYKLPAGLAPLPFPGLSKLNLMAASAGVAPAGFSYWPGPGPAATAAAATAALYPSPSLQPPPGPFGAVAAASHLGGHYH
# Outline: as §1
# [11] = target: ETV5 (Homo sapiens, UniProt P41161 1-510); conditions: protein: recombinant; tags: N-terminal GST; dsDNA, one strand shown
# Chain of ETV5 (P41161 whole entry): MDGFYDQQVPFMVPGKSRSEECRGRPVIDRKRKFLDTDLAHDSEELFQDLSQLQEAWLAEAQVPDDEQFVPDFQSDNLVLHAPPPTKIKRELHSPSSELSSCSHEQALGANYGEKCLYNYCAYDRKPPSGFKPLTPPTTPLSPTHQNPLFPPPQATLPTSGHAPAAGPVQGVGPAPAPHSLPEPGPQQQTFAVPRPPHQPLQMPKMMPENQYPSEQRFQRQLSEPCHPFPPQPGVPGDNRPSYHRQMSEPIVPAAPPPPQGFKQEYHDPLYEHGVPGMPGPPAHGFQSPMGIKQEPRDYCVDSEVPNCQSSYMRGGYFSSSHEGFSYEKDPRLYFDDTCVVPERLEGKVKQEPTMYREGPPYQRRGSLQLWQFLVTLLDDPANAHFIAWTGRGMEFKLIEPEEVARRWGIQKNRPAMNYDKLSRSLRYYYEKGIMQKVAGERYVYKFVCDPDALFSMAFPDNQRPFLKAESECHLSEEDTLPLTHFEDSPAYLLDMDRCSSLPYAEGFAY
# Outline: as §1
# [12] = target: HSF1 (Homo sapiens, UniProt Q00613 1-529); conditions: protein: recombinant; tags: N-terminal GST; chain copies: 3; dsDNA, one strand shown
# Chain of HSF1 (Q00613 whole entry): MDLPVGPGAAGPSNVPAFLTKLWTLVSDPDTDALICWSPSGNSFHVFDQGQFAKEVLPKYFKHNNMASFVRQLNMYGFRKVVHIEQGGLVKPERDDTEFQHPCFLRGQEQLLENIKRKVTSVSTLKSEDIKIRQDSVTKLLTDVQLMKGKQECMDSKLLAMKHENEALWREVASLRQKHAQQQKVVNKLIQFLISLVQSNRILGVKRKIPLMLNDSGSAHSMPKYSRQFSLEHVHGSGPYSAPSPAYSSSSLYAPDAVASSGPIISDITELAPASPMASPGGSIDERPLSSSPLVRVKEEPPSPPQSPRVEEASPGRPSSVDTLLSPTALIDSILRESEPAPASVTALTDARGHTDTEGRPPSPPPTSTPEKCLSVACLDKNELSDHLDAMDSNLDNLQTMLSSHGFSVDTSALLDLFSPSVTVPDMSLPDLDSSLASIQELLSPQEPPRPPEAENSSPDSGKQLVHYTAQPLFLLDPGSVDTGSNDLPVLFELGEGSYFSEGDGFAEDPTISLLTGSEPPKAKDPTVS
# Outline: as §1
# [13] = target: T8, SPIC (Homo sapiens, UniProt Q8N5J4 1-248); conditions: protein: recombinant; tags: N-terminal GST; dsDNA, one strand shown
# T8 sequence: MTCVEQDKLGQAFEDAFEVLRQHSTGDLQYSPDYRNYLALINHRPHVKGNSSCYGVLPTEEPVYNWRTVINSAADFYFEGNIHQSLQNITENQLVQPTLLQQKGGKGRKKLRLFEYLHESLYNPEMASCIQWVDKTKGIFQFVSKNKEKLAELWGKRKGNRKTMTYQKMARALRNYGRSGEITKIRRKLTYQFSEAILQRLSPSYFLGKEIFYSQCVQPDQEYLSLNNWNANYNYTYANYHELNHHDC
# Outline: as §1
# [14] = target: ELF4 (Homo sapiens, UniProt Q99607 1-663); conditions: protein: recombinant; tags: N-terminal GST; dsDNA, one strand shown
# Chain of ELF4 (Q99607 whole entry): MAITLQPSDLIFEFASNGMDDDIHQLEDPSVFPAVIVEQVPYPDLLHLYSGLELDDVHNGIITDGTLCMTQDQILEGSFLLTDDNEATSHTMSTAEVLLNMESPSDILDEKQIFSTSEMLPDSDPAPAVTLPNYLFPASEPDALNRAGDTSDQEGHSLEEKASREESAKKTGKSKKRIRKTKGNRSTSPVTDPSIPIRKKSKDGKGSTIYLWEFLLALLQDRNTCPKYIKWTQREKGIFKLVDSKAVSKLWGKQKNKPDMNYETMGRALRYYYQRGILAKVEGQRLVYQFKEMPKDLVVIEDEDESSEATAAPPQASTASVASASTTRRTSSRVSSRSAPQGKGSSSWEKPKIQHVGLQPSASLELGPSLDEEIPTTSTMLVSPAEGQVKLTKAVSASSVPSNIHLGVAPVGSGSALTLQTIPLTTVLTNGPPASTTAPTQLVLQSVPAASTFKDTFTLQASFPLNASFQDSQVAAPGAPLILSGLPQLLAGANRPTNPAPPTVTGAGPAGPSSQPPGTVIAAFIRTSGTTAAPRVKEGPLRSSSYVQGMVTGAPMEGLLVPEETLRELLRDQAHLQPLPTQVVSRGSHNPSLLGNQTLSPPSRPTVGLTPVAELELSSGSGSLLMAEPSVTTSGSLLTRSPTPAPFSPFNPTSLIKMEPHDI
# Outline: as §1
# [15] = target: T9, ELK4 (Homo sapiens, UniProt P28324-2 1-405); conditions: protein: recombinant; tags: N-terminal GST; dsDNA, one strand shown
# T9 sequence: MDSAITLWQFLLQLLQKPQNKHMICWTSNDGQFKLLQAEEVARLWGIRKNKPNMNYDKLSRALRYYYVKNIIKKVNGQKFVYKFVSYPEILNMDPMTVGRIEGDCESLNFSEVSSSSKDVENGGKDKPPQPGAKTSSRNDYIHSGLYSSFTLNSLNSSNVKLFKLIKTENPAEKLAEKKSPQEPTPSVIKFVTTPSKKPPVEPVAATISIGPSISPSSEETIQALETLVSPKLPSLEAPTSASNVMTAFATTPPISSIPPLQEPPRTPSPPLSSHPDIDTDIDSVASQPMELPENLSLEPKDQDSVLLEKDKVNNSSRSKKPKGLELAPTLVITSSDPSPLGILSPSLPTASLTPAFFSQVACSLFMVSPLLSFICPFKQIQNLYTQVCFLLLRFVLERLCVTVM
# Outline: as §1
# [16] = target: T10, ETV2 (Homo sapiens, UniProt O00321 1-342); conditions: protein: recombinant; tags: N-terminal GST; dsDNA, one strand shown
# T10 sequence: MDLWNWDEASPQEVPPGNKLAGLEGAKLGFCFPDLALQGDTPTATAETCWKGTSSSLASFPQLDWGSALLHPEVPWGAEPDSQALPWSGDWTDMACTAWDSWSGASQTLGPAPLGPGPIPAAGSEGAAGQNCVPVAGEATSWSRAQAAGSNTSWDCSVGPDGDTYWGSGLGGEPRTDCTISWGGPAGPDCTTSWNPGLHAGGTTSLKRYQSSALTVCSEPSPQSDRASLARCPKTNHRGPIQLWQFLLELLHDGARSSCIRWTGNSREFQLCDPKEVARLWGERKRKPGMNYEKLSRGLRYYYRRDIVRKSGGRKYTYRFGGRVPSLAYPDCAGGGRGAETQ
# Outline: as §1
# [17] = target: T11, ELF3 (Homo sapiens, UniProt P78545 1-371); conditions: protein: recombinant; tags: N-terminal GST; dsDNA, one strand shown
# T11 sequence: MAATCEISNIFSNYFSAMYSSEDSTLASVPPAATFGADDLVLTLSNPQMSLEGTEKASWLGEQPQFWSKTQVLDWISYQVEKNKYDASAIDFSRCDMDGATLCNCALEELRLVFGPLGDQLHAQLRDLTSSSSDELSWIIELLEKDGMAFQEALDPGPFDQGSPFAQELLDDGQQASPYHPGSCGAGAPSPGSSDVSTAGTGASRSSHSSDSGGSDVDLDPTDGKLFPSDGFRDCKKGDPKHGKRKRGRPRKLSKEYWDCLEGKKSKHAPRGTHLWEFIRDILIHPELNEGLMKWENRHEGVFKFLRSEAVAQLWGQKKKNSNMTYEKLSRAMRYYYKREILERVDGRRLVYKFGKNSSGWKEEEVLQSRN
# Outline: as §1
# [18] = target: ETV1 (Homo sapiens, UniProt P50549 1-477); conditions: protein: recombinant; tags: N-terminal GST; dsDNA, one strand shown
# Chain of ETV1 (P50549 whole entry): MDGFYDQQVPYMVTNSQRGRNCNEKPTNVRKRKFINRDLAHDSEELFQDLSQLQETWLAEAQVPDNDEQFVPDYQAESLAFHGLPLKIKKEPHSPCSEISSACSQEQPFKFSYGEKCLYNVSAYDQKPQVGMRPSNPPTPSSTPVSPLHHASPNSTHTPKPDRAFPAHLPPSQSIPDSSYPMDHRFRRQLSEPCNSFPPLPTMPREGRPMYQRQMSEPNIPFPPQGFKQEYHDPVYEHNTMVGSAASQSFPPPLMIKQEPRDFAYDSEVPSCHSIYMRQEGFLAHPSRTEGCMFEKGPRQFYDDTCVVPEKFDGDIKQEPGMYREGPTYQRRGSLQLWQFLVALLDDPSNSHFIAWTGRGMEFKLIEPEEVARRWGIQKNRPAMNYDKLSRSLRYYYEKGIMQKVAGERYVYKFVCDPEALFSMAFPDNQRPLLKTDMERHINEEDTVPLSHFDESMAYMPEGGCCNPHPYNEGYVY
# Outline: as §1
sequence,measurement,setting,value
GTCTCT,binding signal,[1],"1.41 fold enrichment (6-mer frequency, TF over GST control)"
same,binding signal,[2],"1.26 fold enrichment (6-mer frequency, TF over GST control)"
same,binding signal,[3],"1.31 fold enrichment (6-mer frequency, TF over GST control)"
same,binding signal,[4],"1.33 fold enrichment (6-mer frequency, TF over GST control)"
same,binding signal,[5],"1.29 fold enrichment (6-mer frequency, TF over GST control)"
same,binding signal,[6],"1.19 fold enrichment (6-mer frequency, TF over GST control)"
same,binding signal,[7],"1.32 fold enrichment (6-mer frequency, TF over GST control)"
same,binding signal,[8],"1.25 fold enrichment (6-mer frequency, TF over GST control)"
same,binding signal,[9],"1.14 fold enrichment (6-mer frequency, TF over GST control)"
same,binding signal,[10],"1.15 fold enrichment (6-mer frequency, TF over GST control)"
same,binding signal,[11],"1.14 fold enrichment (6-mer frequency, TF over GST control)"
same,binding signal,[12],"1.12 fold enrichment (6-mer frequency, TF over GST control)"
same,binding signal,[13],"1.33 fold enrichment (6-mer frequency, TF over GST control)"
same,binding signal,[14],"1.33 fold enrichment (6-mer frequency, TF over GST control)"
same,binding signal,[15],"1.18 fold enrichment (6-mer frequency, TF over GST control)"
same,binding signal,[16],"1.24 fold enrichment (6-mer frequency, TF over GST control)"
same,binding signal,[17],"1.11 fold enrichment (6-mer frequency, TF over GST control)"
same,binding signal,[18],"1.27 fold enrichment (6-mer frequency, TF over GST control)"
